Screening results: PubChem, National Center for Advancing Translational Sciences (NCATS)
HCV inh = qHTS Assay for Inhibitors of Hepatitis C Virus (HCV); Huh7.5.1 HCVcc-Cre infection, luciferase reporter, 44 h; Potency, µM (series often up to 41.8 µM), hits mostly inhibitors; actives 3.4% (n = 340,000); AID 651820, 2012; active means well fitted inhibition curve with a large enough effect; inconclusive means small, poorly fitted or top-dose-only effect, or another doubt; inactive means no such curve, though single readings can be large or run the other way
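HCVcc-Cre virus at an moi near 0.5 was added right after compound to cells cultured 4 h from seeding (1,000 cells/well). Luciferase activity was determined 44 h later, 15 min after substrate addition at RT.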
MARV entry inh = qHTS for inhibitors of binding or entry into cells for Marburg Virus | Marburg virus pseudotyped entry inhibition, cell reporter | Potency, µM (highest dose often 37.8 µM), usual class: inhibitors | actives 1.8% (n = 300,000) | AID 540276, 2011; calls by dose curve; tested in HEK293 cells
HCMV antiviral = qHTS Assay for inhibitors of the human cytomegalovirus (HCMV); HFF cells, HCMV-luciferase reporter, 72 h; hits give low values; activity change, negative = inhibition, % at 57.5 µM; actives 4.5% (n = 410,000); AID 1259415, 2018; in the data active means activity change below about -60%; inconclusive means no clear call, values can overlap the other calls; inactive means above about -39%
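Two-dose cell screen: HFF monolayers treated with compounds and infected with luciferase-expressing HCMV at 1 PFU/cell, 72 h at 37C, then lysed for luciferase measurement.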
Vaccinia mCherry = qHTS for Stage-Specific Inhibitors of Vaccinia Orthopoxvirus: mCherry Reporter Primary qHTS; Vaccinia virus mCherry reporter infection, fluorescence; Potency, µM (top dose mostly 36.5 µM), usual class: inhibitors; actives 0.63% (n = 310,000); calls by dose curve; tested in A549 cells; further: nearly all actives have a fitted effect of over 35% in size
Lassa entry inh = qHTS for Inhibitors of binding or entry into cells for Lassa Virus | Potency, µM (series often up to 37.9 µM), usual class: inhibitors | actives 1.2% (n = 300,000) | Lassa virus pseudotype entry inhibition, cell reporter; calls by dose curve; tested in HEK293 cells; further: nearly all actives have a fitted effect of over 50% in size
VACV Venus inh = qHTS for Stage-Specific Inhibitors of Vaccinia Orthopoxvirus: Venus Reporter Primary qHTS. Vaccinia virus Venus reporter expression, fluorescence. Potency, µM (doses to about 36.5 µM), usual class: inhibitors. actives 0.46% (n = 330,000). AID 720580, 2013; calls by dose curve; tested in A549 cells; further: nearly all actives have a fitted effect of over 30% in size
Of the large screens only hits and unclear results are named; the others gave an inactive call. Only some compounds are listed: those with a hit (about 7.8% of all), similar ones and a draw of the others.

CCCCc1ccc(-c2ccc(Br)cc2O)nc1	MARV entry inh inconclusive (no result: Vaccinia mCherry, VACV Venus inh)
O=C(Nc1ccccc1)c1ccc(CN2CCc3ccccc3C2)cc1	HCV inh inconclusive, MARV entry inh inconclusive, HCMV antiviral -67
COc1ccc([C@H]2CC(=O)C=C(c3ccccc3)C2)cc1OC	HCV inh inconclusive (no result: MARV entry inh, Lassa entry inh)
Cc1c(C)n(CCc2ccccc2)c2ncnc(NCCCN(C)C)c12	HCV inh inconclusive, MARV entry inh 8.9µM, HCMV antiviral inconclusive, Vaccinia mCherry 7.1µM, VACV Venus inh inconclusive
Cc1cccc2cc(C#N)c(NCCNC(=S)NCCCN3CCOCC3)nc12	HCV inh 11µM, MARV entry inh inconclusive
CNCCC(Oc1ccccc1OC)c1ccccc1 (stereo not drawn)	HCV inh inconclusive, MARV entry inh 18µM, Vaccinia mCherry inconclusive, Lassa entry inh inconclusive
CCOC(=O)C1=C(CSc2nc3ccccc3s2)NC(=O)NC1c1ccc(OC)cc1 (stereo not drawn)	HCV inh inconclusive, MARV entry inh inconclusive, HCMV antiviral -60.0, Vaccinia mCherry inconclusive, Lassa entry inh inconclusive, VACV Venus inh inconclusive
O=C(c1ccc([N+](=O)[O-])s1)N1CCN(c2ccccc2)CC1	HCV inh inconclusive, HCMV antiviral -96, VACV Venus inh inconclusive (no result: Lassa entry inh)
CC(C)NC(C)Cc1ccc(I)cc1 (stereo not drawn)	HCV inh inconclusive, MARV entry inh 16µM
COc1ccccc1Sc1nc(-c2ccccn2)ncc1OC	HCV inh inconclusive, MARV entry inh inconclusive, HCMV antiviral inconclusive, Vaccinia mCherry 5µM, Lassa entry inh inconclusive
Cc1sc2ccccc2[n+]1Cc1ccccc1	none (no result: HCV inh, MARV entry inh, HCMV antiviral, Lassa entry inh)
O=C(OCc1cn([C@@H]2C[C@H](c3ccccc3)N(CC3CCCCC3)C[C@@H]2O)nn1)c1ccccc1	none (no result: HCV inh, MARV entry inh, HCMV antiviral, Vaccinia mCherry, VACV Venus inh)
Clc1ccc(/C=N/Nc2nnc(Cl)c3ccccc23)cc1	Lassa entry inh inconclusive
Cc1ccc(NC(=O)c2cnc(SCC(=O)N3CCCc4ccccc43)n(C)c2=O)cc1C	HCMV antiviral inconclusive (no result: HCV inh, MARV entry inh)
COc1ccc(CNc2cc([N+](=O)[O-])ccc2OC)cc1	HCV inh inconclusive, HCMV antiviral -74
FC(F)(F)c1cccc(Sc2cc(C(F)(F)F)nc(-c3ccccn3)n2)c1	MARV entry inh inconclusive (no result: Vaccinia mCherry, VACV Venus inh)
Cc1ccc(C(C)(C)C)cc1S(=O)(=O)N1CC(=O)Nc2ccccc21	HCV inh inconclusive, MARV entry inh 10µM, Lassa entry inh inconclusive
CCOC(=O)C1=C(CSc2nc3ccccc3s2)NC(=O)NC1c1cc(C)ccc1C (stereo not drawn)	HCV inh inconclusive, MARV entry inh inconclusive, HCMV antiviral inconclusive, Lassa entry inh inconclusive
Brc1ccc(NCc2cccc3ccccc23)nc1	MARV entry inh inconclusive (no result: Vaccinia mCherry, VACV Venus inh)
Cn1cc(CCC(=O)N2CCCC(CCC(=O)NCc3ccccc3F)C2)cn1 (stereo not drawn)	none (no result: MARV entry inh, Vaccinia mCherry, Lassa entry inh, VACV Venus inh)
CCOc1ccc(C(=O)NCCc2csc(-c3cccc(C)c3)n2)cc1	none (no result: HCV inh, MARV entry inh)
O=C(Nc1nc2c(cc3c4c(cccc42)CC3)s1)c1ccccc1Cl	HCV inh 6.31µM, MARV entry inh inconclusive, HCMV antiviral inconclusive, Lassa entry inh inconclusive
CCc1nnc(NC(=O)c2ccc(S(=O)(=O)N3CCCCC3)cc2)s1	HCMV antiviral -66
O=C(c1ccccc1O)N1N=C(C(F)(F)F)CC1(O)c1ccc([N+](=O)[O-])cc1 (stereo not drawn)	HCMV antiviral -102 (no result: MARV entry inh, Vaccinia mCherry, Lassa entry inh, VACV Venus inh)
CCOn1c(=O)c(-c2ccc(C)cc2)[n+]([O-])c2ccccc21	HCMV antiviral -60 (no result: MARV entry inh, Vaccinia mCherry, Lassa entry inh, VACV Venus inh)
CCCCCCc1ccc(-c2ncc(N)cn2)cc1	HCV inh 5.6µM (no result: Vaccinia mCherry, VACV Venus inh)
O=C(Nc1ccccc1F)c1ccc(CN2CCc3ccccc3C2)cc1	HCV inh 11µM, HCMV antiviral inconclusive (no result: MARV entry inh, Vaccinia mCherry, Lassa entry inh, VACV Venus inh)
Cc1c(C)c2cc(Cl)c(OCC(=O)Nc3ccccn3)cc2oc1=O	none (no result: HCV inh, MARV entry inh, Lassa entry inh)
CCCCOC(=O)c1ccc(NC(=O)c2ccc3c(c2)CCN3S(C)(=O)=O)cc1	MARV entry inh inconclusive (no result: HCV inh)
O=C(NCc1cc(C(F)(F)F)ccc1Cl)c1cccc2c1C(=O)c1ccc(N3CCC(N4CCCCC4)CC3)cc1S2(=O)=O	HCMV antiviral -101, Vaccinia mCherry inconclusive, VACV Venus inh inconclusive (no result: HCV inh, MARV entry inh, Lassa entry inh)
Nc1ccc(-c2nc3ccccc3s2)cn1	HCV inh 25µM, MARV entry inh inconclusive (no result: Lassa entry inh)
CNc1cc(-c2ccc(OC)c(OC)c2)ncn1	none (no result: HCV inh, MARV entry inh, Lassa entry inh)
O=c1cc(CN2CCN(C/C=C/c3ccccc3)CC2)c2cc(O)ccc2o1	HCV inh inconclusive, Lassa entry inh inconclusive (no result: Vaccinia mCherry, VACV Venus inh)
O=c1c2ccccc2nc(COc2ccccc2)n1/N=C/c1ccco1	Lassa entry inh inconclusive (no result: Vaccinia mCherry)
O=C(O)CN(c1ccc2c(c1)OCCO2)S(=O)(=O)c1ccccc1	HCMV antiviral -69.0
CCOC(=O)N1CCN(S(=O)(=O)c2ccc(C(=O)Nc3nnc(CC)o3)cc2)CC1	Lassa entry inh inconclusive
